This is part of a sample that, as a whole, favours compounds with a hit. Of some 79,000 tested, about 15% had one in any assay. Values without a mark were called inactive. Calls of active or inactive are those of the source. No stated cut-off is given here; in the data, active means growth inhibition above about 70%; inactive means the rest.
Assay: NCI Yeast Anticancer Drug Screen. Data for the rad14 strain (AID 159);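 further: 0% = growth of vehicle-treated control cultures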
Settings: S. cerevisiae rad14 strain growth inhibition; at 3.7 µM; active compounds read high
Summary of the method: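 Here, inhibition of yeast growth was measured after compound exposure, using a strain with a genetic defect in DNA damage repair and vehicle-treated cultures as the reference.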

| SMILES | growth inhibition |
| --- | --- |
| CN(C)c1ccc(C2CC(C)(O)Oc3cc4c(cc32)OCO4)cc1 (stereo not given) | 1% |
| O=P(NC1CCCCC1)(OCc1ccccc1)OCc1ccccc1 | -2% |
| COc1oc(C(=O)NC2CCCCC2)c(-c2ccc(Cl)cc2)c1S(=O)(=O)c1ccccc1 | -17% |
| C[Si](C)(C)/C=C/CCNC(C#N)c1ccccc1 (stereo not given) | 3% |
| CN(C)CCOC1(Cc2ccc(F)cc2)CCC(C(C)(C)C)CC1 (stereo not given) | 7% |
| CC1(C)CC(=O)C(/C=N/c2nc(-c3ccccc3)cs2)=C(O)C1 | 5% |
| CC(=O)Nc1ccc2c(c1)Cc1cc(N=C3C=CC(=O)O3)ccc1-2 | 27% |
| O=C1C=C(Cl)C(=O)C(c2ccc(Cl)cc2)=C1 | 23% |
| CNCCCNc1c2ccccc2nc2cccc([N+](=O)[O-])c12 | 93% (active) |
| CCCCCCCCCCCC(O)S(=O)(=O)O (stereo not given) | 4% |
| CC(C)OC(=O)c1ccc(CCc2cc(O)c(Br)cc2O)cc1 | 53% |
| CCc1cc(O)c(Cl)c(C)c1Cl | -5% |
| C(=Nc1ccc(-c2cc(-c3ccccc3)nc3ccc4ccccc4c23)cc1)c1ccccc1 | 20% |
| CSc1nc(C)c(CCOC(C)=O)c(N=P(c2ccccc2)(c2ccccc2)c2ccccc2)n1 | 2% |
| CS(=O)(=O)SCc1ccc([N+](=O)[O-])cc1 | 18% |
| COC1=C(OC)C(=O)C(Sc2ccc3ccccc3c2)=CC1=O | -8% |
| COc1nc2c(c(=O)n1C)N=C(c1ccccc1)[C@H](C(CC(=O)c1ccccc1)c1ccccc1)C(c1ccccc1)N2 (stereo not given in full) | -10% |
| Nc1cc(N)c(N=Nc2cccc3c(S(=O)(=O)O)cccc23)cc1N=Nc1cc([N+](=O)[O-])ccc1O | -22% |

| SMILES | growth inhibition |
| --- | --- |
| Nc1ccc(F)cc1S | -18% |
| COc1cc(C2SCC(=O)N2c2ccc(-c3ccc(-n4c(-c5ccccc5)nc5ccccc5c4=O)cc3)cc2)ccc1O (stereo not given) | -1% |
| Nc1ncnc2c1ncn2C1OC(CO)CC1O (stereo not given) | -1% |
| COc1cc(CSc2ccc(O)cc2)cc(O)c1O | 2% |
| CNC(=O)OCc1c(COC(=O)NC)c2n(c1C)-c1ccc(OC)cc1CCC2 | -16% |
| O=C(NNc1ccccc1)c1ccc(Cl)c(Cl)c1 | -2% |
| Cc1ccc(CC2(OCCN(C)C)CCC(C(C)(C)C)CC2)cc1 (stereo not given) | -3% |
| C[C@]12CC[C@H](O)CC1=CC[C@@H]1C2CC[C@]2(C)C(=O)NC(=O)CC12 (stereo not given in full) | -50% |
| CCCC/C=C/C(C)(C(=O)OCC)C(=O)OCC | -5% |
| CCc1c(Cl)c(C)cc(O)c1Cl | -46% |
| O=C(/C=C(/c1ccccc1)N1CCCCC1)c1ccccc1 | 6% |
| CCCC(=O)Oc1ccc(/C=N/NC(N)=S)nc1 | 2% |
| CCc1nc2ccc(NCCN(C)C)c3c(=O)c4ccccc4n1c23 | 33% |
| Cc1sc2ccc3ccccc3c2[n+]1C | -22% |
| COc1c(O)c(C=O)c(Br)c(C=O)c1O | 4% |
| Cc1ccc(Cl)cc1NC(=O)OCCN(C)C(=O)Nc1cc(Cl)ccc1C | -25% |
| Cc1nc2ccccc2nc1NNc1ccccc1 | -7% |

Reference: PubChem BioAssay (NCI)
